Many of the other results were omitted from the sample, so hits are more common in it than they were.
BLM inh: Bloom syndrome helicase (human) inhibition; P54132; recombinant BLM DNA unwinding, fluorescence dequenching; Potency, µM (titrated, usually from 56.1 µM), actives largely listed as inhibitors; 350,000 compounds, 0.2% hits; AID 2528; also: nearly all actives have a fitted effect of over 35% in size
JMJD2E inh: JMJD2E (human) inhibition. JMJD2E catalytic domain, FDH-coupled NADH fluorescence (FDH is formaldehyde dehydrogenase). B2RXH2. 230,000 compounds, 1.6% hits. Potency, µM (doses to about 57.1 µM), usual class: inhibitors. AID 2147; active = well fitted inhibition curve with a large enough effect, not every such curve was filed as active; inconclusive = small, poorly fitted or top-dose-only effect, or another doubt; inactive = no such curve, though single readings can be large or run the other way; also: nearly all actives have a fitted effect of over 50% in size
Target sequence (B2RXH2 1-337 limits assumed): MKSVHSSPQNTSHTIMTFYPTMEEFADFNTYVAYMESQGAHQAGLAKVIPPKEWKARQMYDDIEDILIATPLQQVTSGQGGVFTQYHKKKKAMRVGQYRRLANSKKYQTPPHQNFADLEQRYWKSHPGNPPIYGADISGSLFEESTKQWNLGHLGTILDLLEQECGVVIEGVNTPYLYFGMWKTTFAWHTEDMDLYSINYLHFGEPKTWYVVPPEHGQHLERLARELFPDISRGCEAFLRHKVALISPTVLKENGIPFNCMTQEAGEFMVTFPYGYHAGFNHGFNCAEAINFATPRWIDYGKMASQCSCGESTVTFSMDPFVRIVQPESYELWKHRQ
RECQ1 inh-1: inhibitors of human RECQ1 DNA helicase. 240,000 compounds, 0.54% hits. AID 2549. Potency, µM (highest dose often 57.3 µM), hits mostly inhibitors. RECQ1 DNA unwinding, red fluorescence kinetic read; also: nearly all actives have a fitted effect of over 30% in size
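50 nM RECQ1T1 preincubated 15 min with compound in Tris pH 8.0 buffer with MgCl2, DTT, Tween-20 and 2.5 ug/ml poly(dI-dC); started with 200 nM TAMRA/BHQ-2 forked duplex and 2 mM ATP. Unwinding read as fluorescence (525/598 nm), two reads 2 h apart.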
APE1 inh: inhibitors of human APE1 endonuclease; AID 2517; Potency, µM (series often up to 65.8 µM), actives largely listed as inhibitors; 350,000 compounds, 0.35% hits; recombinant APE1, TAMRA/BHQ-2 abasic DNA cleavage fluorescence; also: nearly all actives have a fitted effect of over 55% in size
Target sequence (P27695 whole entry, looked up): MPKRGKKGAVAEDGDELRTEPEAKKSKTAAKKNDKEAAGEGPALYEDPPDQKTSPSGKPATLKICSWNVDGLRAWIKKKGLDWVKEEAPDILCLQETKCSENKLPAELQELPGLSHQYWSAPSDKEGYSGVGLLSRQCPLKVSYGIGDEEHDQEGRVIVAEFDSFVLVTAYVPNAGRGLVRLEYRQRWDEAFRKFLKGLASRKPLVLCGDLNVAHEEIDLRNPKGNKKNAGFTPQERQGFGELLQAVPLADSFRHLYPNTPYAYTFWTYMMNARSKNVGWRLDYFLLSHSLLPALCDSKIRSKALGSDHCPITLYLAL
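Endonuclease cleavage of a quenched abasic-site DNA duplex (50 nM) by APE1 (0.75 nM) was tracked by TAMRA dequenching. Compounds were preincubated with enzyme 15 min at room temperature; data normalized to buffer-only and DMSO wells plus NSC13755 control.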
TDP1 inh: inhibitors of human tyrosyl-DNA phosphodiesterase TDP1; Q9NUW8; recombinant TDP1, AlphaScreen DNA substrate cleavage; Potency, µM (highest dose often 130 µM), usual class: inhibitors; 350,000 compounds, 0.28% hits; AID 485290; also: nearly all actives have a fitted effect of over 40% in size
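Enzyme-compound mixtures sat 15 min at room temperature, followed by a 5 min reaction with 15 nM final substrate and 10 min with AlphaScreen beads. Recombinant human Tdp1 was used at 1 nM final.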
L3MBTL1 inh-1: L3MBTL1 (human) inhibition; Potency, µM (top dose mostly 57.1 µM), most hits filed as inhibitors; 230,000 compounds, 0.66% hits; Q9Y468; AlphaScreen L3MBTL1–H3K9me1 peptide binding; also: nearly all actives have a fitted effect of over 60% in size
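Read-out is AlphaScreen signal from streptavidin donor and nickel chelate acceptor beads (10 ug/mL final each) bridging L3MBTL1 (50 nM) and biotinylated K9-monomethylated H3(1-15) peptide (75 nM), after 30 min compound exposure at room temperature.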
RECQ1 inh conf: confirmation of human RECQ1 helicase inhibitors; Potency, µM (top dose mostly 229 µM), usual class: inhibitors; 610 compounds, 28% hits; shares compounds with RECQ1 inh-1; RECQ1 helicase DNA unwinding, fluorescence; also: nearly all actives have a fitted effect of over 45% in size
RECQ1 ADP FP: counter-screen for RECQ1 inhibitors: ADP displacement; shares compounds with RECQ1 inh-1; ADP fluorescence polarization displacement counterscreen; Potency, µM (top dose mostly 228 µM), actives largely listed as inhibitors; 530 compounds, 27% hits; AID 2711; also: nearly all actives have a fitted effect of over 45% in size
RECQ1 inh-2: RECQ1 helicase inhibition confirmed, round 2; AID 504841; 1,100 compounds, 15% hits; shares compounds with RECQ1 inh-1; recombinant RECQ1 DNA unwinding, red fluorescence; Potency, µM (series often up to 119 µM), hits mostly inhibitors; also: nearly all actives have a fitted effect of over 50% in size
L3MBTL1 inh-2: validation of human L3MBTL1 methyl-lysine binding inhibitors; L3MBTL1 methyl-lysine binding inhibition, biochemical qHTS; shares compounds with L3MBTL1 inh-1; Potency, µM, most hits filed as inhibitors; 500 compounds, 91% hits; also: nearly all actives have a fitted effect of over 70% in size
L3MBTL1 ctr: interferes with AlphaScreen signal in L3MBTL1 counterscreen. shares compounds with L3MBTL1 inh-1. AlphaScreen counterscreen, signal inhibition. Potency, µM (doses to about 57.1 µM), actives largely listed as inhibitors. 500 tested, under 10 active. AID 602224
Numbers stand for hits; – = inactive; ? = inconclusive; · = no result given; ! = a repeat was not active. Unless noted, calls follow the shape of the dose curve; as a rule, active = well fitted curve in the direction sought with a large enough effect; inconclusive = small, poorly fitted or top-dose-only effect, or another doubt; inactive = no such curve, though single readings can be large; an effect the other way counts as inactive or inconclusive.

SMILES	BLM inh	JMJD2E inh	RECQ1 inh-1	APE1 inh	TDP1 inh	L3MBTL1 inh-1	others
COC(C(=O)C(O)C(C)O)C1Cc2cc3cc(OC4CC(OC5CC(O)C(OC)C(C)O5)C(OC(C)=O)C(C)O4)c(C)c(O)c3c(O)c2C(=O)C1OC1CC(OC2CC(OC3CC(C)(O)C(OC(C)=O)C(C)O3)C(O)C(C)O2)C(O)C(C)O1 (stereo unspecified)	?	·	·	·	–	·
CCn1nc(-c2cccs2)nc2c(=O)n(C)c(=O)nc1-2	1.12µM	?	3.55µM	–	–	?	RECQ1 inh conf=?;RECQ1 ADP FP=–
Cc1cc(I)ccc1Nc1c(C(=O)NOCC2CC2)cc(F)c(F)c1F	–	·	–	–	–	·
COc1ccc2c3c([nH]c2c1)C(C)=NCC3	?	?	14.1µM!	?	–	–	RECQ1 inh conf=–;RECQ1 ADP FP=17.8µM;RECQ1 inh-2=50.1µM
CCOC(=O)C1CCCN(c2ccc([N+](=O)[O-])c3nonc23)C1 (stereo unspecified)	–	–	28.2µM	?	–	–	RECQ1 inh-2=56.2µM
COc1ccc2[nH]cc(C3=CCNCC3)c2c1	–	?	–	–	–	·
O=C(O)C(Cl)(Cl)Br	·	·	–	–	–	·
CN1CCC2(CC1)NC(=O)c1ccccc1N2	–	?	–	?	·	·
CNc1ccc2oc(C[C@H]3O[C@]4(CC[C@H]3C)O[C@H]([C@H](C)C(=O)c3ccc[nH]3)[C@H](C)C[C@H]4C)nc2c1C(=O)O	–	?	–	?	–	·
O=C1NC(=O)N(c2cccc(Cl)c2)C(=O)/C1=C\c1ccc(Sc2nc3ccccc3[nH]2)o1	–	?	12.6µM	?	·	31.6µM	L3MBTL1 inh-2=26.7;L3MBTL1 ctr=–
O=C(O)c1ccccc1-c1c2cc(Br)c(=O)cc-2oc2[c]([Hg])c(O)c(Br)cc12	15.8µM	5.01µM	25.1µM	25.1µM	–	·	RECQ1 inh conf=11.2µM;RECQ1 ADP FP=0.199µM
O=C(c1ccc2nc(-c3ccco3)c(-c3ccco3)nc2c1)N1CCC2(CC1)OCCO2	28.2µM	?	12.6µM	?	·	28.2µM	RECQ1 inh conf=–;RECQ1 inh-2=–;L3MBTL1 inh-2=?;L3MBTL1 ctr=–
CC(C)N1C(=O)/C(=C/C=C/c2ccco2)C(=O)N(Cc2ccco2)C1=O	?	–	10µM	?	–	31.6µM	L3MBTL1 inh-2=4.74;L3MBTL1 ctr=–
C[C@@H]1CO1	–	·	–	–	–	·
CCBr	·	·	–	–	–	·
CC(=O)NC1CCSC1=O (stereo unspecified)	·	·	·	–	·	·
CN(C)C1C(=O)C(C(N)=O)=C(O)[C@@]2(O)C(=O)C3=C(O)c4c(O)cccc4[C@](C)(O)C3C(O)C12 (stereo partly specified)	–	8.91µM	10µM	?	·	·	RECQ1 inh conf=–;RECQ1 ADP FP=7.08µM
CCCCCCCC(=O)Cl	·	·	–	–	–	·
Clc1ccc(Cl)c(Cl)c1	·	·	–	–	–	·
CN1CCC2(CC1)NC(=O)C1=C(CN(C)CC1)N2	–	–	–	–	–	28.2µM	L3MBTL1 inh-2=?;L3MBTL1 ctr=–
O=C1NC(=O)N(Cc2ccco2)C(=O)/C1=C/c1ccc(-c2cccc([N+](=O)[O-])c2)o1	?	?	?	28.2µM	·	28.2µM	L3MBTL1 inh-2=3.36;L3MBTL1 ctr=–
Oc1ccc2c3c1O[C@H]1c4c(c5ccccc5n4Cc4ccccc4)C[C@@]4(O)C(C2)N(CC2CC2)CC[C@]314	·	·	–	–	–	·
C/C=C1/C[C@@H](C)[C@@](C)(O)C(=O)OCC2=CCN3CC[C@@H](OC1=O)[C@@H]23	–	·	?	?	–	·	RECQ1 inh-2=–
Oc1cccc(Cl)c1Cl	·	·	–	–	–	·
c1ccc(C2N3CCCN23)cc1 (stereo unspecified)	–	–	7.94µM	–	–	–	RECQ1 inh conf=–;RECQ1 ADP FP=–
Cc1ccc(C2N3CCCN23)cc1 (stereo unspecified)	–	–	–	–	·	·
CCC(C)=O	·	·	–	–	–	·
CCCCn1c(N)c(C(=O)OCC2CCCO2)c2nc3ccccc3nc21 (stereo unspecified)	–	?	?	–	–	·	RECQ1 inh-2=–
